# Results filed as inconclusive are left out. Calls of active or inactive are those of the source.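 How the source made its calls, unless noted: active means normalized viability below 100% at a tested concentration; inactive means the rest.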 Where a SMILES comes first, the peptide text is derived from it. The star is where a group is joined. Cbz = O=C(OCc1ccccc1)*
# Experiments:
# [1] = ovarian cancer cell viability with rucaparib, profiling panel, oncology-focused library, rucaparib conditional (AID 1508598); conditions: patient-derived ovarian cancer cells, CellTiter-Glo viability, 144 h, stronger effect = lower value
# [2] = growth inhibition of DIPG glioma cells, dose response, cell-based, SU-DIPG-XVII, MIPE5.0, CellTiter-Glo, qHTS (AID 1347060; cut-off not given, nearly all actives have AC50 up to about 26 µM;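 on AC50: cells exposed to compound for 48 hours before viability readout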); conditions: SU-DIPG-XVII viability, CellTiter-Glo ATP luminescence
# [3] = growth inhibition of DIPG glioma cells, dose response, cell-based, JHH-DIPG-1, MIPE4.0, CellTiter-Glo, qHTS (AID 1347062; cut-off not given, nearly all actives have AC50 up to about 27 µM;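 on AC50: cells exposed to compound for two days before readout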); conditions: JHH-DIPG-1 viability, CellTiter-Glo ATP luminescence
# [4] = growth inhibition of DIPG glioma cells, dose response, cell-based, SU-DIPG-IV, MIPE4.0, CellTiter-Glo, qHTS (AID 1347063; cut-off not given, nearly all actives have AC50 up to about 30 µM;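 further: compound exposure lasted 48 hours before the viability readout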); conditions: SU-DIPG-IV viability, CellTiter-Glo ATP luminescence
# [5] = growth inhibition of DIPG glioma cells, dose response, cell-based, SU-DIPG-XIII, MIPE5.0, CellTiter-Glo, qHTS (AID 1347064; cut-off not given, nearly all actives have AC50 up to about 23 µM;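 on AC50: cells exposed to compound for 48 hours before the viability read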); conditions: SU-DIPG-XIII viability, CellTiter-Glo ATP luminescence
# [6] = viability loss in pontine glioma line – cell-based, SU-DIPG-XXV, MIPE5.0, CellTiter-Glo, qHTS, dose response (AID 1347065; cut-off not given, nearly all actives have AC50 up to about 26 µM;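 further: cells exposed to compound for 48 hours before ATP readout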); conditions: CellTiter-Glo ATP luminescence
# [7] = SU-DIPG-VI glioma cell viability, MIPE4.0 library, CellTiter-Glo luminescence, qHTS (AID 1347066; cut-off not given, nearly all actives have AC50 up to about 30 µM;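 further: cells exposed to compound for 48 hours before readout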); conditions: CellTiter-Glo ATP luminescence
# [8] = JHH-DIPG-1 glioma cell viability, MIPE5.0 library, CellTiter-Glo luminescence, qHTS (AID 1347067; cut-off not given, nearly all actives have AC50 up to about 26 µM;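 further: cells exposed to compound for 48 hours before readout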); conditions: JHH-DIPG-1 glioma viability, CellTiter-Glo ATP luminescence
# [9] = SU-DIPG-XXV glioma cell viability, MIPE5.0 library, qHTS (AID 1347068; cut-off not given, nearly all actives have IC50 up to about 30 µM;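 on IC50: cells exposed to compound for 48 hours before viability readout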)
# [10] = sensitizers of A549 cells to miR-34 induction, primary screen, imaging, A549 dox-inducible miR-34, nuclei and caspase counts (AID 1347080;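 active means compounds whose cell count with miR-34 switched on is under 0.7 times the count with it off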); conditions: A549 miR-34 inducible, Hoechst nuclei count, 48 h
# [11] = survival rescue of mitochondrial mutant cells in low glucose, primary screen, MELAS cybrids, Rieske KO mouse fibroblasts, CellTiter-Glo (AID 1508586;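 active means mean z-score across replicates of 1.96 or higher in either the MELAS or the Rieske mutant cell line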;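 further: z relative to plate mean and SD of compound and empty wells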)
# [12] = growth inhibition of DIPG glioma cells, dose response, cell-based, SU-DIPG-XIII, MIPE4.0, CellTiter-Glo, qHTS (AID 1347061; cut-off not given, nearly all actives have AC50 up to about 37 µM;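 further: cells exposed to compound for 48 hours before readout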); conditions: SU-DIPG-XIII viability, CellTiter-Glo ATP luminescence
# [13] = modifiers of HSF1 nuclear foci, imaging, Selleck Cancer Library (AID 1347162; in the data active means plate-normalised HSF1 focus index below about 0.46); conditions: human cells, at 10 µM; SSMD: measured here: HSF1 foci SSMD mean; cell count: measured here: cell number; plate-normalised HSF1 focus index: stronger effect = lower value
# [14] = stronger effect = lower value, cell number ratio, induced over uninduced
# [15] = measured here: relative caspase fold change +Dox/-Dox
# [16] = measured here: total cells with miR-34 induction, stronger effect = lower value
# [17] = measured here: total cells without miR-34 induction
smiles,measurement,setting,value
O=C(Cc1ccc(-c2ccc(OCCN3CCOCC3)cc2)cn1)NCc1ccccc1,viability,"[1]; at 0.0195 µM, OCI-C5x cells, without rucaparib",58.9% (active)
same,viability,"[1]; at 0.0195 µM, OCI-P5x cells, with rucaparib 20 µM, 100% = cells with rucaparib alone",85.3% (active)
same,viability,"[1]; at 0.0195 µM, OCI-P5x cells, without rucaparib",29.6% (active)
same,viability,"[1]; at 0.0781 µM, OCI-C5x cells, with rucaparib 10 µM, 100% = cells with rucaparib alone",62.9% (active)
same,viability,"[1]; at 0.0781 µM, OCI-C5x cells, without rucaparib",50.7% (active)
same,viability,"[1]; at 0.0781 µM, OCI-P5x cells, with rucaparib 20 µM, 100% = cells with rucaparib alone",69.5% (active)
same,viability,"[1]; at 0.0781 µM, OCI-P5x cells, without rucaparib",23.9% (active)
same,viability,"[1]; at 0.313 µM, OCI-C5x cells, with rucaparib 10 µM, 100% = cells with rucaparib alone",40.7% (active)
same,viability,"[1]; at 0.313 µM, OCI-C5x cells, without rucaparib",33.9% (active)
same,viability,"[1]; at 0.313 µM, OCI-P5x cells, with rucaparib 20 µM, 100% = cells with rucaparib alone",58.7% (active)
same,viability,"[1]; at 0.313 µM, OCI-P5x cells, without rucaparib",18.5% (active)
same,viability,"[1]; at 1.25 µM, OCI-C5x cells, with rucaparib 10 µM, 100% = cells with rucaparib alone",46.4% (active)
same,viability,"[1]; at 1.25 µM, OCI-C5x cells, without rucaparib",34.1% (active)
same,viability,"[1]; at 1.25 µM, OCI-P5x cells, with rucaparib 20 µM, 100% = cells with rucaparib alone",58.9% (active)
same,viability,"[1]; at 1.25 µM, OCI-P5x cells, without rucaparib",17.4% (active)
same,viability,"[1]; at 5 µM, OCI-C5x cells, with rucaparib 10 µM, 100% = cells with rucaparib alone",50.3% (active)
same,viability,"[1]; at 5 µM, OCI-C5x cells, without rucaparib",32.6% (active)
same,viability,"[1]; at 5 µM, OCI-P5x cells, with rucaparib 20 µM, 100% = cells with rucaparib alone",49.4% (active)
same,viability,"[1]; at 5 µM, OCI-P5x cells, without rucaparib",15.3% (active)
C=C[C@H]1CN2CCC1C[C@@H]2C(O)c1ccnc2ccc(OC)cc12 (stereo not given in full),outcome,[2],inactive
same,outcome,[3],inactive
same,outcome,[4],inactive
same,outcome,[5],inactive
same,outcome,[6],inactive
same,outcome,[7],inactive
same,outcome,[8],inactive
same,outcome,[9],inactive
same,fold change,[10]; [14],0.966 (inactive)
same,fold change,[10]; [15],0.977
same,cell count,[10]; [16],5680
same,cell count,[10]; [17],5880
CCCCOc1ccc(C(=O)Nc2ccc(F)cc2F)cc1,outcome,[2],inactive
same,outcome,[3],inactive
same,outcome,[4],inactive
same,outcome,[5],inactive
same,outcome,[6],inactive
same,outcome,[7],inactive
same,outcome,[8],inactive
same,outcome,[9],inactive
same,fold change,[10]; [14],0.889 (inactive)
same,fold change,[10]; [15],0.917
same,cell count,[10]; [16],9070
same,cell count,[10]; [17],10200
same,z-score,"[11]; MELAS cybrid survival, CellTiter-Glo 48 h, stronger effect = higher value",-0.373 (inactive)
same,z-score,"[11]; Rieske KO mouse fibroblast survival, CellTiter-Glo 72 h",0.589
CCn1nnc2c(N3CCOCC3)nc(-c3ccc(NC(=O)Nc4ccc(C(=O)N5CCN(C)CC5)cc4)cc3)nc21,AC50,[2],0.372 µM (active)
same,AC50,[3],0.469 µM (active)
same,AC50,[4],0.0148 µM (active)
same,AC50,[5],0.742 µM (active)
same,AC50,[6],0.372 µM (active)
same,AC50,[7],0.166 µM (active)
same,AC50,[8],0.934 µM (active)
same,IC50,[9],0.742 µM (active)
Clc1ccc(COC(Cn2ccnc2)c2ccc(Cl)cc2Cl)cc1 (stereo not given),AC50,[2],18.6 µM (active)
same,outcome,[12],inactive
same,AC50,[6],16.6 µM (active)
same,AC50,[8],13.2 µM (active)
O=C(O)[C@H](CC(=O)N1C[C@H]2CCCC[C@H]2C1)Cc1ccccc1,outcome,[2],inactive
same,outcome,[3],inactive
same,outcome,[4],inactive
same,outcome,[5],inactive
same,outcome,[6],inactive
same,outcome,[7],inactive
same,outcome,[8],inactive
same,outcome,[9],inactive
CC(C)C[C@@H](C=O)NC(=O)[C@H](CC(C)C)NC(=O)[C@H](CC(C)C)NC(=O)OCc1ccccc1 (Cbz-Leu-Leu-Leu-aldehyde),AC50,[2],0.468 µM (active)
same,AC50,[3],0.166 µM (active)
same,AC50,[4],0.148 µM (active)
same,AC50,[5],0.059 µM (active)
same,AC50,[6],0.148 µM (active)
same,AC50,[7],0.296 µM (active)
same,AC50,[8],0.468 µM (active)
same,IC50,[9],0.263 µM (active)
same,fold change,[10]; [14],1.07 (inactive)
same,fold change,[10]; [15],1.23
same,cell count,[10]; [16],638
same,cell count,[10]; [17],595
same,SSMD,[13],7.09
same,cell count,[13],6800
same,plate-normalised HSF1 focus index,[13],1.43 (inactive)
